Results filed as inconclusive are left out. A call without a number means that no potency is given here. Unmarked numbers belong to inactive results. Active and inactive are the calls of the source. Calls come from the whole dose curve; as a rule, active = well fitted inhibition curve with a large enough effect; inconclusive = small, poorly fitted or top-dose-only effect; inactive = flat fitted curve, though single readings scatter.
target: Calcium and integrin-binding protein 1 (Homo sapiens) (UniProt Q99828); experiment: Primary qHTS for Identification of Calcium Integrin Binding Protein 1 (CIB1) Competitor (AID 1508620); settings: CIB1-GST / FITC-alphaIIb peptide fluorescence polarization; series mostly up to 57.7 µM;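 note: GST tagged CIB1 binding a fluorescein labelled alphaIIb integrin peptide tracer; top concentration of the series differs between compounds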
Procedure, shortened: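 Fluorescence polarization competition: CIB1-GST (1 uM final) preincubated with compound 15 min at room temperature, then FITC-labeled alphaIIb peptide (100 nM final) added for another 15 min. Polarization read at Ex 480/Em 540.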

Chain of Calcium and integrin-binding protein 1 (Homo sapiens) (Q99828 whole entry, looked up): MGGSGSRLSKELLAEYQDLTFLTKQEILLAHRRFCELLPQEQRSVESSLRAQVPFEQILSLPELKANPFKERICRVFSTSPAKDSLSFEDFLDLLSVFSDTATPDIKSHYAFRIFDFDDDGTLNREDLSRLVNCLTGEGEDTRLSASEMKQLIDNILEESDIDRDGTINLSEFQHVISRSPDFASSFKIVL

SMILES | Potency | activity change, negative = inhibition
C[C@H]1[C@H](C)CC[C@]2(C(=O)O)CC[C@]3(C)C(=CC[C@@H]4[C@@]5(C)C[C@@H](O)[C@H](O)[C@@](C)(CO)[C@@H]5CC[C@]43C)[C@H]12 | inactive | 
CC1=C2C3OC(=O)C(C)C3(O)CCC2(C)CCC1=O (stereo unspecified) | inactive | 
CC(=O)O[C@@H]1[C@H](O[C@@H]2O[C@H](CO)[C@@H](O)[C@H](O)[C@H]2O)[C@@H](O[C@@H]2O[C@@H](C)[C@H](O)[C@@H](O[C@@H]3O[C@H](CO)[C@@H](O)[C@H](O)[C@H]3O)[C@H]2O)[C@H](OC(=O)C23CCC4(C)C(=CCC5C6(C)CC(O)C(O[C@@H]7O[C@H](C(=O)O)[C@@H](O)[C@H](O)[C@H]7O)C(C)(C(=O)O)C6CCC54C)C2CC(C)(C)CC3O)O[C@@H]1C (stereo partly specified) |  | 4.49% [at 12.4 µM]
Oc1ccc([C@H]2COc3cc(O)ccc3C2)cc1 | inactive | 
O=C(O)CCc1cccc(O[C@@H]2O[C@H](CO)[C@@H](O)[C@H](O)[C@H]2O)c1O | inactive | 
O=C(NCc1ccc(OC(F)(F)F)cc1)C1c2ccccc2C(=O)N1C1CCOCC1 (stereo unspecified) | inactive | 

Source: PubChem BioAssay (NCATS)
